Here are results for 22 compounds from PubChem BioAssay.

A short description of experiment [1]: viability loss with induced miR-34 in A549 – imaging, A549 dox-inducible miR-34, nuclei and caspase counts, primary screen (AID 1347080;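 active = compounds whose cell count with miR-34 switched on is under 0.7 times the count with it off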). As to conditions: A549 miR-34 inducible, Hoechst nuclei count, 48 h.
Experiment [2] is described as follows: MELAS cybrid and Rieske KO viability enhancers – cell-based, MELAS cybrids, Rieske KO mouse fibroblasts, CellTiter-Glo, primary screen (AID 1508586).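 Note: z relative to plate mean and SD of compound and empty wells.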 The conditions noted are these: low glucose.
The mark [3] stands for this setting: stronger effect = lower value, cell number ratio, induced over uninduced.
The mark [4] stands for this setting: measured here: relative caspase fold change +Dox/-Dox.
[5] abbreviates: measured here: total cells with miR-34 induction, stronger effect = lower value.
[6] abbreviates: measured here: total cells without miR-34 induction.
Setting [7] is: MELAS cybrid survival, CellTiter-Glo 48 h, stronger effect = higher value.
The mark [8] stands for this setting: Rieske KO mouse fibroblast survival, CellTiter-Glo 72 h.

Values joined by “and” are separate entries in the source; they are usually repeats but may differ in a detail not shown here. Equal entries are not always repeated. Active and inactive are the calls of the source.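 Rule for the calls, unless noted: active = mean z-score across replicates of 1.96 or higher in either the MELAS or the Rieske mutant cell line; inactive = the rest.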
Note: test concentration not given here.

For `CC1(C)S[C@@H]2C(NC(=O)C(N)c3ccccc3)C(=O)N2C1C(=O)O` (some centres not stated), the values for the fold change in experiment [1] (setting [3]) and in experiment [1] (setting [4]) were 0.917 (inactive) and 0.571, respectively. The values for the cell count in experiment [1] (setting [5]) and in experiment [1] (setting [6]) were 8070 and 8800, respectively. Moreover, the z-score was -0.241 (inactive) in experiment [2] (setting [7]) and -0.225 in experiment [2] (setting [8]).

Take `COC1C[C@H]2CCC(C)[C@@](O)(O2)C(=O)C(=O)N2CCCC[C@H]2C(=O)OC(C(C)CC2CCC(OC(=O)C(C)(CO)CO)C(OC)C2)CC(=O)C(C)C=C(C)C(O)C(OC)C(=O)C(C)CC(C)C=CC=CC=C1C` (some centres not stated): the fold change in experiment [1] (setting [3]) is 1.08 (inactive); in experiment [1] (setting [4]), 0.974. Besides, the cell count in experiment [1] (setting [5]) turned out to be 3980; in experiment [1] (setting [6]) it was 3690. For the same compound, the z-score in experiment [2] (setting [7]) is 0.432 (inactive); in experiment [2] (setting [8]), 0.402.

For `CCCCCOC(=O)Nc1nc(=O)n(C2OC(C)C(O)C2O)cc1F` (configuration not stated), the fold change in experiment [1] (setting [3]) is 0.881 (inactive); in experiment [1] (setting [4]), 1.03. Further, the cell count in experiment [1] (setting [5]) came to 6790; in experiment [1] (setting [6]) it was 7710. Also, the values for the z-score in experiment [2] (setting [7]) and in experiment [2] (setting [8]) were -0.294 (inactive) and 0.792, respectively.

`COC(c1ccccc1)(c1ccccc1)C(Oc1nc(C)cc(C)n1)C(=O)O` (configuration not stated): the fold change is 0.951 (inactive) in experiment [1] (setting [3]) and 0.955 in experiment [1] (setting [4]). Also, the values for the cell count in experiment [1] (setting [5]) and in experiment [1] (setting [6]) were 7820 and 8220, respectively. Also, the z-score is -0.106 (inactive) and 0.539 (inactive) in experiment [2] (setting [7]); 0.0441 and -0.167 in experiment [2] (setting [8]).

For `CC(NC(=O)CCc1nc2ccccc2c(=O)[nH]1)c1ccccc1` (configuration not stated), the fold change in experiment [1] (setting [3]) is 0.914 (inactive); in experiment [1] (setting [4]), 0.487. In addition, the cell count in experiment [1] (setting [5]) was determined as 8620; in experiment [1] (setting [6]) it was 9430. In addition, the z-score is -0.406 (inactive) in experiment [2] (setting [7]) and -0.138 in experiment [2] (setting [8]).

Consider `OCc1ccccc1OC1OC(CO)C(O)C(O)C1O` (configuration not stated), for which the results for the fold change in experiment [1] (setting [3]) and in experiment [1] (setting [4]) were 0.944 (inactive) and 0.784, respectively. The values for the cell count in experiment [1] (setting [5]) and in experiment [1] (setting [6]) were 9350 and 9900, respectively. The z-score in experiment [2] (setting [7]) was -0.348 (inactive); in experiment [2] (setting [8]) it was 0.733.

With `CNC1CN(c2ccc3c(=O)c(C(=O)O)cn(-c4nccs4)c3n2)CC1OC` (configuration not stated), the results for the fold change in experiment [1] (setting [3]) and in experiment [1] (setting [4]) were 1.31 (inactive) and 0.345, respectively. Also, the cell count in experiment [1] (setting [5]) was 1410; in experiment [1] (setting [6]) it was 1080. Besides, the z-score in experiment [2] (setting [7]) was 2.91 (active); in experiment [2] (setting [8]) it was -1.95.

Turning to `CCOC(=O)N1c2ccc(C(F)(F)F)cc2C(N(Cc2cc(C(F)(F)F)cc(C(F)(F)F)c2)C(=O)OC)CC1CC` (configuration not stated), the results for the fold change in experiment [1] (setting [3]) and in experiment [1] (setting [4]) were 0.939 (inactive) and 0.794, respectively. Further, the cell count in experiment [1] (setting [5]) worked out at 8370; in experiment [1] (setting [6]), 8920. Moreover, the z-score in experiment [2] (setting [7]) was -0.304 (inactive); in experiment [2] (setting [8]) it was 0.988.

Regarding `CC(C)CCNC(=O)C(CC(C)C)NC(=O)C1OC1C(=O)O` (configuration not stated), the fold change in experiment [1] (setting [3]) is 0.919 (inactive); in experiment [1] (setting [4]), 0.36. In addition, the cell count in experiment [1] (setting [5]) is 8670; in experiment [1] (setting [6]), 9430. The z-score in experiment [2] (setting [7]) is -0.356 (inactive); in experiment [2] (setting [8]) it was 0.0853.

As for `COCCCOc1cc(CC(CC(N)C(O)CC(C(=O)NCC(C)(C)C(N)=O)C(C)C)C(C)C)ccc1OC` (configuration not stated), the fold change is 0.942 (inactive) in experiment [1] (setting [3]) and 0.734 in experiment [1] (setting [4]). Besides, the cell count in experiment [1] (setting [5]) is 7600; in experiment [1] (setting [6]), 8060. In addition, the z-score in experiment [2] (setting [7]) was 0.18 (inactive); in experiment [2] (setting [8]), -0.179.

In the case of `Nc1nc(=O)n(C2CSC(CO)O2)cc1F` (configuration not stated), the fold change in experiment [1] (setting [3]) was 0.88 (inactive); in experiment [1] (setting [4]), 0.906. Further, the cell count in experiment [1] (setting [5]) is 7840; in experiment [1] (setting [6]), 8920. In addition, the z-score in experiment [2] (setting [7]) was -0.288 (inactive); in experiment [2] (setting [8]) it was 0.564.

Consider `CCCC(NC(=O)C1[C@H]2CCC[C@H]2CN1C(=O)C(NC(=O)C(NC(=O)c1cnccn1)C1CCCCC1)C(C)(C)C)C(=O)C(=O)NC1CC1` (some centres not stated), for which the fold change in experiment [1] (setting [3]) is 0.872 (inactive); in experiment [1] (setting [4]), 1.37. The cell count in experiment [1] (setting [5]) is 5460; in experiment [1] (setting [6]) it was 6260. Besides, the z-score in experiment [2] (setting [7]) is -0.469 (inactive); in experiment [2] (setting [8]) it was 0.214.

Turning to `NC1CCCN(c2c(C=C3SC(=O)NC3=O)cccc2-c2ccccc2)C1` (configuration not stated), the fold change in experiment [1] (setting [3]) was 0.91 (inactive); in experiment [1] (setting [4]), 0.316. The values for the cell count in experiment [1] (setting [5]) and in experiment [1] (setting [6]) were 8290 and 9110, respectively. Moreover, the z-score in experiment [2] (setting [7]) was -0.282 (inactive); in experiment [2] (setting [8]) it was 0.224.

With `C1=CCOCc2cc(ccc2OCCN2CCCC2)Nc2nccc(n2)-c2cccc(c2)COC1`, the fold change in experiment [1] (setting [3]) is 0.848 (inactive); in experiment [1] (setting [4]) it was 0.685. For the same compound, the cell count was 776 in experiment [1] (setting [5]) and 915 in experiment [1] (setting [6]). Further, the values for the z-score in experiment [2] (setting [7]) and in experiment [2] (setting [8]) were 3.58 (active) and -5.03, respectively.

For the compound `Cc1cc(NC(=O)c2cccc(NC(=O)C=CCN(C)C)c2)ccc1Nc1nccc(-c2cccnc2)n1`, the fold change in experiment [1] (setting [3]) was 0.969 (inactive); in experiment [1] (setting [4]), 0.805. Moreover, the values for the cell count in experiment [1] (setting [5]) and in experiment [1] (setting [6]) were 6190 and 6390, respectively. The z-score in experiment [2] (setting [7]) is -0.659 (inactive); in experiment [2] (setting [8]) it was 0.143.

On to `COc1cc2ncnc(Sc3nnc(C)s3)c2cc1OC`, for which the results for the fold change in experiment [1] (setting [3]) and in experiment [1] (setting [4]) were 0.954 (inactive) and 0.244, respectively. Besides, the figures for the cell count in experiment [1] (setting [5]) and in experiment [1] (setting [6]) were 5380 and 5640, respectively. Besides, the z-score is 2.8 (active) in experiment [2] (setting [7]) and 1.21 in experiment [2] (setting [8]).

With `CC(CCC(=O)O)[C@@H]1CC[C@H]2[C@@H]3C(O)C[C@@H]4CC(O)CC[C@]4(C)[C@@H]3CC[C@]12C` (some centres not stated), the results for the fold change in experiment [1] (setting [3]) and in experiment [1] (setting [4]) were 0.828 (inactive) and 0.703, respectively. The cell count in experiment [1] (setting [5]) worked out at 7430; in experiment [1] (setting [6]), 8980. The values for the z-score in experiment [2] (setting [7]) and in experiment [2] (setting [8]) were -0.242 (inactive) and 0.0686, respectively.

Consider `Cc1ccc(S(=O)(=O)c2ccc([N+](=O)[O-])o2)cc1`, for which the fold change in experiment [1] (setting [3]) was 1.58 (inactive); in experiment [1] (setting [4]), 0.353. Besides, the results for the cell count in experiment [1] (setting [5]) and in experiment [1] (setting [6]) were 1860 and 1180, respectively. Besides, the z-score was -1.09 (inactive) in experiment [2] (setting [7]) and -6.94 in experiment [2] (setting [8]).

`CC1(C)S[C@H]2C(NC(=O)C(NC(=O)N3CCN(S(C)(=O)=O)C3=O)c3ccccc3)C(=O)N2C1C(=O)O` (some centres not stated): the fold change is 0.882 (inactive) in experiment [1] (setting [3]) and 0.658 in experiment [1] (setting [4]). Further, the figures for the cell count in experiment [1] (setting [5]) and in experiment [1] (setting [6]) were 7720 and 8750, respectively. Moreover, the z-score in experiment [2] (setting [7]) is -0.292 (inactive); in experiment [2] (setting [8]), -0.225.

For `Cc1onc(-c2ccccc2Cl)c1C(=O)NC1C(=O)N2C(C(=O)O)C(C)(C)S[C@@H]12` (some centres not stated), the fold change in experiment [1] (setting [3]) is 0.964 (inactive); in experiment [1] (setting [4]), 0.778. Also, the cell count in experiment [1] (setting [5]) came to 9670; in experiment [1] (setting [6]), 10000. The z-score in experiment [2] (setting [7]) is -0.365 (inactive); in experiment [2] (setting [8]), 0.485.

Turning to `Cc1cc(N2CCOCC2)cc2[nH]c(-c3c(NCC(O)c4cccc(Cl)c4)cc[nH]c3=O)nc12` (configuration not stated), the fold change in experiment [1] (setting [3]) was 1.08 (inactive); in experiment [1] (setting [4]), 0.775. The cell count in experiment [1] (setting [5]) was 928; in experiment [1] (setting [6]), 858. For the same compound, the z-score in experiment [2] (setting [7]) is -0.143 (inactive); in experiment [2] (setting [8]), -0.73.

For the compound `CCCN(CCc1cccs1)C1CCc2c(O)cccc2C1` (configuration not stated), the fold change in experiment [1] (setting [3]) was 0.911 (inactive); in experiment [1] (setting [4]) it was 0.584. Moreover, the cell count in experiment [1] (setting [5]) came out at 8660; in experiment [1] (setting [6]) it was 9500. Besides, the z-score was -0.281 (inactive) in experiment [2] (setting [7]) and -0.2 in experiment [2] (setting [8]).
